Assay results: PubChem BioAssay AID1347074 (Center for Chemical Genomics, University of Michigan, 2019)
Hit rate of the full screen: of about 47,000 compounds, about 2,800 (6%) were called active. This is one part of a sample in which actives are shown more often than they occur. No stated cut-off is given here; in the data, active means z-score above about 3 (passing the limit was not always enough); inactive means the rest.

target: Endoribonuclease Dicer (Homo sapiens) (UniProt Q9UPY3); test: inhibitors of Dicer pre-microRNA processing, primary screen, biochemical, cat-ELCCA, chemiluminescence (AID 1347074); conditions: cat-ELCCA pre-miR-21 Dicer processing, at 25 µM, hits give high values;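 further: plate controls were vehicle for no effect and no enzyme for full effect; higher signal means more uncleaved substrate so more Dicer inhibition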
Sequence (Q9UPY3 whole entry, looked up): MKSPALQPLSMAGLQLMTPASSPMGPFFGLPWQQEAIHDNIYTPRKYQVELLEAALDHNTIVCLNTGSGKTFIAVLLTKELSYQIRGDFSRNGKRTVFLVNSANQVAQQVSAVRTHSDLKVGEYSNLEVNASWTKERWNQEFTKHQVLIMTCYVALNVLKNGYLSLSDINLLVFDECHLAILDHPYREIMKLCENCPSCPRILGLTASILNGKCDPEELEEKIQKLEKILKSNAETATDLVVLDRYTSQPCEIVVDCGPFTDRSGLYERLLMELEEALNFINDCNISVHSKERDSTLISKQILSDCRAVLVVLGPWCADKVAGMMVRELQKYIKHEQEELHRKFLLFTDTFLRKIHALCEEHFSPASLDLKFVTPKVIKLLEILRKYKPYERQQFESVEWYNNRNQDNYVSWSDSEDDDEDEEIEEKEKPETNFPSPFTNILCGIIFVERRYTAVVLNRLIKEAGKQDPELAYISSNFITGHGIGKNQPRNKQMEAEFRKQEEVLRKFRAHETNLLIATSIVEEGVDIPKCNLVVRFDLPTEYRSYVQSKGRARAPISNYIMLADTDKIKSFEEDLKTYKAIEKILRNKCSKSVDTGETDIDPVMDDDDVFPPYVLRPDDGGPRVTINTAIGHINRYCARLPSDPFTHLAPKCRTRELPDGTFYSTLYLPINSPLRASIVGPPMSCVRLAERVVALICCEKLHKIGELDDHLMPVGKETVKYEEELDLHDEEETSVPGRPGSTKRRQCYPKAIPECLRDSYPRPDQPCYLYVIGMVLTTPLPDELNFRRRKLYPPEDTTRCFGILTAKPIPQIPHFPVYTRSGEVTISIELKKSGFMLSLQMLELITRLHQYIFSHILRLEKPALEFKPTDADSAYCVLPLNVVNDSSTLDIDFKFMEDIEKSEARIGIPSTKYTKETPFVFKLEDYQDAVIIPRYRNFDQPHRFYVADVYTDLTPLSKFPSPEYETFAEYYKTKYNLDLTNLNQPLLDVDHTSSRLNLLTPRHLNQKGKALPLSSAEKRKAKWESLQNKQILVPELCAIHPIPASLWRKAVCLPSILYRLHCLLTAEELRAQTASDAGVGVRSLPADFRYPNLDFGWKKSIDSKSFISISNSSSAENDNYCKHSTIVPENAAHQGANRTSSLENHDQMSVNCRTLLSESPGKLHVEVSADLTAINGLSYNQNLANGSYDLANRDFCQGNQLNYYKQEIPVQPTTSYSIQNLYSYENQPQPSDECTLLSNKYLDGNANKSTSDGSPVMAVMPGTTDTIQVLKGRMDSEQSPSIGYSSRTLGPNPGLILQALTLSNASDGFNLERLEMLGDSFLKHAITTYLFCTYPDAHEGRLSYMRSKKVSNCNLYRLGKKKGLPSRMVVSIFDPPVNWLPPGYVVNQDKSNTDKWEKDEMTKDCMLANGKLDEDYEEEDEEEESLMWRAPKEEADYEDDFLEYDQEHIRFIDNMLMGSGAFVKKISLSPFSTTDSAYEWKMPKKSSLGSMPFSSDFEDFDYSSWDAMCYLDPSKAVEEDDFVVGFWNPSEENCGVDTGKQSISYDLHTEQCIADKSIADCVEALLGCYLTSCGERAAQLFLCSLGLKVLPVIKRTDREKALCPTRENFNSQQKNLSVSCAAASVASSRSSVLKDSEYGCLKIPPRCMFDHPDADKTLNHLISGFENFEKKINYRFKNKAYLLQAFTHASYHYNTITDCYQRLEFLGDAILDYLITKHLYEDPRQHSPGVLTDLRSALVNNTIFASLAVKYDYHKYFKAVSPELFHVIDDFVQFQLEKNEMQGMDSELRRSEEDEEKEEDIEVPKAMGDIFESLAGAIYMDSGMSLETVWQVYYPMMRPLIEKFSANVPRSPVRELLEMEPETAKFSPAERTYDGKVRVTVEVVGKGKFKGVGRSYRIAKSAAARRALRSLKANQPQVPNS

SMILES | z-score
O=C1Nc2ccc(S(=O)(=O)Nc3ccc4oc(=O)sc4c3)c3cccc1c23 | 1.49 (inactive)
NC(=S)N/N=C/c1ccc(Cl)c(Cl)c1 | -1.14 (inactive)
O=C(CSc1nc2ccccc2nc1N1CCOCC1)Nc1ccccc1 | 1.99 (inactive)
Cc1cc(NC(=O)CCC2COc3ccccc3O2)no1 (centres undefined) | 0.67 (inactive)
O=C(Nc1ccc2oc(-c3ccncc3)nc2c1)c1sc2ccccc2c1Cl | 0.13 (inactive)
CC(=O)NC(Cc1c[nH]c2ccccc12)C(=O)O (centres undefined) | 2.44 (inactive)
COC(=O)c1scc(C)c1NC(=O)C1=Cc2cc(Cl)ccc2OC1 | -0.31 (inactive)
O=C(CSc1nnc(-c2ccco2)c(-c2ccco2)n1)Nc1ccc(Br)cc1 | -1.71 (inactive)
COC(NC(=O)c1ccccc1)(C(F)(F)F)C(F)(F)F | -0.72 (inactive)
Cc1nc(-c2ccc(S(=O)(=O)N3CCCN(c4ncc(C(F)(F)F)cc4Cl)CC3)s2)cs1 | -1.58 (inactive)
CC(=O)Oc1cc2c(C(=O)N3CCN(c4ccccc4)CC3)c(C)oc2c2ccccc12 | 3.08 (active)
Cn1c(-c2ccccc2)cnc1NCc1c(F)cccc1Cl | 2.86 (inactive)
COc1ccc(-c2c(C)nn3c2N=C(c2ccccc2)CC3c2ccco2)cc1 (centres undefined) | -0.12 (inactive)
O=C(Nc1ccccc1)Nc1ccc(C(F)(F)F)cn1 | 0.31 (inactive)
CC(C)c1nnc(NC(=O)Cn2c(=O)sc3ccccc32)s1 | 0.59 (inactive)
CN(C)c1ccc(NC(=O)C(=O)NCCO)cc1 | 3.85 (active)
Cc1ccc(-n2nnnc2-c2cnc3ccccc3c2C)cc1 | -0.58 (inactive)
CCCOc1ccc(N2C(=O)CC(N3CCC(C)CC3)C2=O)cc1 (centres undefined) | 1.2 (inactive)
Cc1cc(-c2ccccc2)n2nc(-c3ccccc3)cc2n1 | 0.87 (inactive)
c1cc(CNCc2ccc3c(c2)OCO3)ccn1 | 3.21 (active)
CCOc1ccc(S(=O)(=O)Nc2ccncc2)c(C)c1C | 0.59 (inactive)
O=[N+]([O-])c1cc(-c2cnc3ccccc3n2)ccc1Sc1ccccn1 | 15.7 (inactive)

SMILES | z-score
CCS(=O)(=O)n1nc(-c2ccc(OC)cc2)nc1SC | 3.58 (active)
O=[N+]([O-])c1ccc(CSc2nc3cc(Cl)c(F)cc3[nH]2)cc1 | 0.13 (inactive)
O=c1c2c(-c3ccc(Cl)cc3)csc2nc2c3ccccc3c(N3CCN(CCO)CC3)nn12 | -0.37 (inactive)
O=C(O)CC(CC(=O)Oc1ccccc1N1CCCCC1)c1ccccc1 (centres undefined) | 4.46 (active)
CCOC(=O)C1=C(C)NC2=C(C(=O)c3ccccc32)C1c1ccc(OC(=O)c2ccccc2)cc1 (centres undefined) | -1.18 (inactive)
Cc1ccc(O)c(C2=NN3C(C2)c2cc(Cl)ccc2OC3c2ccncc2)c1 (centres undefined) | -0.01 (inactive)
CS(=O)(=O)N1N=C(c2c(-c3ccccc3)c3cc(Cl)ccc3[nH]c2=O)CC1c1cccs1 (centres undefined) | 0.27 (inactive)
CCc1ccc(C2C(C(=O)OC)=C(C)NC3=C2C(=O)CC(C)(C)C3)cc1 (centres undefined) | 0.1 (inactive)
O=C(/C(=N\N=C\c1ccc2c(c1)OCO2)c1ccccc1)c1ccccc1 | -1.69 (inactive)
C/C(=N\OC(=O)c1ccc(Cl)cc1)c1nnn(-c2cc(C(F)(F)F)cc(C(F)(F)F)c2)c1C | 0.47 (inactive)
COC(=O)C(C(=O)OC)=C(SC)SC | -1.16 (inactive)
COc1ccc(Cc2nc(-c3ccc(OC)cc3)no2)cc1 | 0.51 (inactive)
Nc1c(C(=O)NNC(=S)Nc2ccccc2)cnn1-c1ccccc1 | 3.4 (active)
O=S(=O)(c1cccc(-c2cn3ccccc3n2)c1)N1CCCC1 | -0.49 (inactive)
Nc1cc(=O)[nH]c(SCC(=O)Nc2ccccc2F)n1 | 1.47 (inactive)
Cc1ccc(C2Nc3cccc4cccc(c34)N2)cc1 | 3.06 (active)
COc1ccc(/C=C/c2noc(-c3ccccc3O)n2)cc1OC | 0.89 (inactive)
CC1(C)SC2C(NC(=O)COc3ccccc3)C(=O)N2C1C(=O)O (centres undefined) | 1.11 (inactive)
COc1ccc(C2CC(=O)c3cn4nc(C)nc4nc3C2)cc1OC (centres undefined) | -0.07 (inactive)
Cc1ccc(Sc2nc3ccc(Cl)cc3s2)cc1 | -1.81 (inactive)
COc1nc(NC(=O)NS(=O)(=O)c2ccccc2C(F)(F)F)nc(C23CC4CC(CC(C4)C2)C3)n1 | -0.58 (inactive)
Cc1c2occ(-c3ccccc3)c2cc2c1oc(=O)c1ccccc12 | 2.4 (inactive)

SMILES | z-score
COc1ccc(Cl)cc1NC(=O)CSc1nc2ncccc2[nH]1 | 3.45 (active)
O=C(N/C=C/c1ccsc1)Nc1cc(C(F)(F)F)cc(C(F)(F)F)c1 | 0.88 (inactive)
CCOC(=O)c1sc2ccccc2c1N | 0.22 (inactive)
Brc1ccccc1C1Nc2cccc3cccc(c23)N1 | 5.91 (active)
COc1cc(CN(Cc2ccccc2)C(=S)Nc2c(C)cccc2C)cc(OC)c1OC | 1.24 (inactive)
CCCCN(CC)c1ncnc2ccc(C)cc12 | 3.53 (active)
COc1ccc(-c2cnc3cc(-c4ccc(Cl)cc4)nn3c2N)cc1OC | 1.34 (inactive)
O=C(NC(=S)Nc1nc(-c2ccc(Cl)cc2)cs1)C1CC1 | 1.34 (inactive)
COc1ccc(-c2nn3c(-c4ccccc4)nnc3s2)cc1OC | -0.95 (inactive)
COc1ccccc1C1=Nc2cccc3cccc(c23)N1 | -0.3 (inactive)
CNC(=O)NC(=O)CSc1ncnc2sc(-c3ccccc3)cc12 | -1.14 (inactive)
N#Cc1cn(Cc2ccccc2Cl)c(=O)[nH]c1=O | 0.24 (inactive)
Cc1cccc(NC(c2ccc3c(c2)OCO3)c2ccc3ccc(C)nc3c2O)n1 (centres undefined) | 1.45 (inactive)
Fc1ccc(-c2cc3ncc4c(n3n2)-c2cc(F)ccc2OC4)cc1 | -1.86 (inactive)
COC(=O)c1cc(NC(=O)NC(=O)c2c(Cl)cccc2Cl)ccc1S(=O)(=O)Cc1ccc(Cl)cc1 | 1.45 (inactive)
Clc1ccc(CNc2nc3ccccc3n2CCN2CCOCC2)cc1 | 3.51 (active)
O=C1CC(NCC2CCCCC2)C(=O)N1c1ccccc1 (centres undefined) | 3.63 (active)
O=C1c2ccccc2C(=O)N1CN1CCC(CCCC2CCN(CN3C(=O)c4ccccc4C3=O)CC2)CC1 | 2.46 (inactive)
S=c1[nH]nc(CSCc2nc(-c3ccccc3)cs2)n1-c1ccc(Cl)cc1 | -0.05 (inactive)
CCCCCCCCc1ccc(C(=O)O)cc1 | -0.9 (inactive)
